# Compounds with a hit are over-represented: about 4.2% of the library has one in this group of screens.
# D1 antag – blocks dopamine activation of the human D1 receptor; P21728; HEK293 TREx D1 cells, calcium flux, dopamine EC80; stronger effect = lower value; activity change, negative = inhibition, % at 10 µM; hit rate 3.2% among 360,000; AID 504652; in the data active means activity change below about -30%; further: on the % scale 0 is the no-effect control and ±100 the full control effect
#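 HEK293 T-REx cells expressing inducible, force-coupled D1 receptor; no-wash Ca dye, 30–90 min RT. Cmpd → 180 s read at 1 Hz → EC80 DA → 180 s read.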
# D1 ag – agonists of human D1 dopamine receptor; P21728; activation, % at 2 µM; hit rate 1% among 360,000; HEK293 T-REx D1 cells, calcium flux, agonist mode; in the data active means activation above about 30%; further: 0% is about no effect
#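 Tetracycline-induced HEK293 TREx D1 cells, force-coupled to calcium signalling, were dye-loaded with a no-wash calcium kit. Compound was pin-added after a 10 s baseline. Fluorescence was read kinetically at 1 cycle/s for 180 s, with calcium rises flagged as agonism.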
# TRPV1 ag – activates the human vanilloid receptor TRPV1. Q8NER1. TRPV1-expressing cells, Fluo-8 calcium influx, agonist mode. activation, % at 8.33 µM. hit rate 0.19% among 320,000; in the data active means activation above about 80%; inconclusive means between about 30% and that limit; further: 0% is about no effect
# Target sequence (Q8NER1 whole entry, looked up): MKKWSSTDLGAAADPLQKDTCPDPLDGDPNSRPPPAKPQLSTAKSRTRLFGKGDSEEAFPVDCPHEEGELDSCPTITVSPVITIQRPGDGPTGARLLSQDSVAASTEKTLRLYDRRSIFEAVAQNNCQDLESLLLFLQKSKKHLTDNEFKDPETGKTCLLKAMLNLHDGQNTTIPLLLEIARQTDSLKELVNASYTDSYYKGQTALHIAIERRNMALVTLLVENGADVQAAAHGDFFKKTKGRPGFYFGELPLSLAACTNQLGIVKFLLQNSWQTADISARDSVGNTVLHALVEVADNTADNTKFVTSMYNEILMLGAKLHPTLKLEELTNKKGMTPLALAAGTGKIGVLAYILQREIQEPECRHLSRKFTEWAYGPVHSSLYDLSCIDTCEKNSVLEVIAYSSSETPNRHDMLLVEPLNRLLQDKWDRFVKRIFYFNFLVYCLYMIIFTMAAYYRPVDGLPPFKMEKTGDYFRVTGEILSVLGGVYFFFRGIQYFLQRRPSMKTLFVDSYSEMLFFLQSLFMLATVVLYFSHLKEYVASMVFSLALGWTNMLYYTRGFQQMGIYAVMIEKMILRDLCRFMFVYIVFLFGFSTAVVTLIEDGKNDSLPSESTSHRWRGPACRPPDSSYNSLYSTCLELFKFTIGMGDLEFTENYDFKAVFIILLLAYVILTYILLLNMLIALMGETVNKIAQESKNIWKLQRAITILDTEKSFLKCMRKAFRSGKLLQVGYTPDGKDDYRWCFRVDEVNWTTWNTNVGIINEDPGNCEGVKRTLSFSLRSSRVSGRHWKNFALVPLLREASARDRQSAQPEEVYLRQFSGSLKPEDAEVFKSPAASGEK
#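 Cells expressing TRPV1 were dye-loaded with Fluo-8 and read kinetically: 10 s baseline, 3 min after compound (agonist portion), then 2 min after EC20 capsaicin (allosteric enhancer portion). Calcium-bound dye fluorescence at 480/520 nm.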
# D1 PAM – human D1 dopamine receptor positive modulation; hit rate 0.036% among 360,000; P21728; HEK293 TREx D1 cells, calcium flux, dopamine EC20 potentiation; potentiation, % at 10 µM; in the data active means potentiation above about 30%; further: 0% is about no effect
# TRPV1 PAM – enhances activation of the human vanilloid receptor TRPV1. Q8NER1. TRPV1-expressing cells, Fluo-8 calcium influx, capsaicin EC20 potentiation. potentiation, % at 8.33 µM. hit rate 0.02% among 320,000; in the data active means potentiation above about 80%; inconclusive means between about 30% and that limit; further: 0% is about no effect
#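 TRPV1-expressing cells were cultured overnight at 35.5C and loaded with Fluo-8 calcium dye for 40 to 90 min at room temperature. After a 10 s baseline, compound was added and calcium influx was read kinetically for 3 min (ex 480/em 520 nm).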
# Active calls of the source: *; u = inconclusive; x = not tested or not shown; ! = not confirmed by another sample.
SMILES,D1 antag,D1 ag,TRPV1 ag,D1 PAM,TRPV1 PAM
Cc1cccc(-c2noc(CN(C(C)C)S(=O)(=O)c3ccc(Br)cc3)n2)c1,-15,34*,x,6,x
CN1C(=O)C2CN(CCc3ccccc3)CNC2N(C)C1=O (stereo not given),-35*,3,-2,-12,3
O=C(CCCC(=O)OCC(=O)c1cccs1)Nc1ccc(Oc2ccccc2)cc1,-42*,19,2,-8,u
N#Cc1c(-c2ccccc2)[nH]c(=O)[nH]c1=O,-35*,4,-2,0,0
CCC(=O)N1CCCc2cc(S(=O)(=O)N3CCC(C(=O)Nc4ccc(C#N)cc4)CC3)ccc21,-59*,0,x,-7,x
Cc1c(Cl)cccc1-n1c(SCC(=O)NCc2ccccc2)nc2n[nH]c(C)c2c1=N,3,1,x,2,x
CCCC(=O)N(C1CC(C)C(C#N)(C#N)C1(C#N)C#N)N(C)C (stereo not given),-36*,6,24,-15,5
O=[S+]([O-])(c1ccc2c(c1)OCCO2)N1CCN([S+](=O)([O-])c2ccc(F)cc2Br)CC1,-8,7,x,-2,x
COc1cccc(COC(=O)C2CCN(S(=O)(=O)c3ccc(F)cc3)CC2)c1OC,-9,31*,8,-6,-21
COCCCn1c(=N)c(C(=O)NC2CCCC2)cc2c(=O)n3cc(C)ccc3nc21,5,86*,x,0,x
CCOc1ccc(-n2c(C)nc3cc(C(=O)NCCCN4CCOCC4)ccc32)cc1,-52*,1,13,-3,-15
Cc1ccc(Cl)cc1-n1ncc2c(Nc3cccc(C)c3C)ncnc21,4,57*,x,-2,x
CCc1ccc(NC(=O)CSc2nc(=O)n(Cc3cccnc3)c3c2CCC3)cc1,x,-5,x,3,x
COc1ccc2nc(SCC(=O)NC3CCCCC3C)[nH]c2c1 (stereo not given),-40*,0,u,-15,-13
CC(=O)N1c2ccc(S(=O)(=O)NCC3CCC(C(=O)N(C)Cc4ccccc4)CC3)cc2CC1C (stereo not given),2,5,-1,-5,1
COc1cccc(-c2nnc(NC(=O)c3ccc(Cl)s3)o2)c1,-36*,73*,1,-5,17
CC(C)Oc1ccc(CNC(=O)c2ccc3c(c2)nc2n3CCOC2)cc1,1,1,x,-2,x
CCN(CCCc1ccccc1)CCCc1ccccc1,-19,22,4,-5,-7
Cc1ccc(NC(=O)Cn2c(O)c(N=NC(=O)c3cc([N+](=O)[O-])ccc3O)c3ccccc32)cc1,-40*,-1,1,-7,11
Fc1ccc(-c2ccc(Nc3cccc(F)c3)nn2)cc1,-34*,2,0,-10,-4
Cc1ccc(C(CCN)c2ccco2)cc1 (stereo not given),-7,7,7,-15,-14
CCOc1cccc(Oc2ncccc2C(=O)/C(C#N)=C/N(C)C)c1,-38*,3,2,-3,-1
Cc1cc(Cl)ccc1NC(=S)NCc1ccccc1,-30,9,u,-6,-29
COc1ccc(NC(=O)c2ccc3c(=O)n4nc(Nc5cc(C)ccc5C)sc4nc3c2)cc1,-4,3,x,7,x
CCOC(=O)c1cc(-c2ccccc2)n(CCC(=O)NCCc2ccc(C)cc2)c1C,-4,23,x,-7,x
SMILES,D1 antag,D1 ag,TRPV1 ag,D1 PAM,TRPV1 PAM
S=C(NCc1ccncc1)Nc1ccc(Cl)cc1Cl,x,8,80*,-2,-20
Cc1ccn2c(CN(C)CCn3nc(C)cc3C)c(C(=O)N3CCCCCC3)nc2c1,-36*,-1,15,2,-4
C/C(=N\Nc1cc(C)nc(-c2ccccc2O)n1)c1ccccc1,2,3,-1,20,9
CCNc1ccc(C(=O)OCC(=O)NC(=O)NCC(C)C)cc1[N+](=O)[O-],-16,1,-2,-2,13
C=CCN1C=C/C(=C\C=C(C#N)C#N)c2ccccc21,-26,7,16,-3,-4
COc1ccccc1N1CCN(C(=O)c2cc3c(=O)oc4ccccc4c3s2)CC1,-5,2,x,0,x
CN(Cc1ccc(OCC(O)CN(C)Cc2ccccc2)cc1)Cc1nccn1C (stereo not given),-15,5,8,5,-7
O=C(Cn1c(SCCOc2ccccc2Cl)nc2ccccc21)N1CCOCC1,7,4,x,-2,x
Cc1ccc(N=Nc2[nH]c3ccccc3c2O)cc1,-5,52*,15,2,-13
CCOC(=O)c1cc(CC)sc1NC(=O)CN1CCN(C(=O)c2ccco2)CC1,-27,109*,2,-8,1
CCOc1cc(CNCCSc2nnnn2-c2ccccc2)cc(Cl)c1OC,-2,40*,x,1,x
CC(C)Oc1ccc(CNC(=O)C2CCN(c3nc4ccccc4nc3C(F)(F)F)CC2)cc1,-4,3,x,-1,x
Cc1c(Cl)ccc2sc(NC(=O)c3ccc(S(=O)(=O)N4CCCc5ccccc54)cc3)nc12,-15,1,x,-3,x
CC(C)(C)C(=O)NC(=S)NNC(=O)C(c1ccccc1)c1ccccc1,24,350*,u,34*,-8
CCOC(=O)c1ccc(NC(=O)CSc2nnc(CNC(=O)c3ccc(OC)cc3)n2CC)cc1,4,0,x,-6,x
O=C(CSc1nc2c([nH]c3ccccc32)c(=O)n1-c1ccccc1)NCc1ccc(F)cc1,2,4,x,-4,x
CN(C)c1ccc(/C=C2\SC(=O)N(CC(O)Cn3c4ccccc4c4ccccc43)C2=O)cc1 (stereo not given),-7,46*,2,-10,-3
COc1ccc(NC(=O)Nc2ccc3c(c2)CCC3)cc1OC,7,2,25,0,-17
Cc1cccc(NC(=S)NC2CCSc3ccccc32)c1 (stereo not given),-33*,8,u,-11,9
CN(C)c1ccc(C(CNC(=O)Cc2ccc(Cl)cc2)N2CCOCC2)cc1 (stereo not given),-5,0,x,1,x
O=C(CCCN=C1NS(=O)(=O)c2ccccc21)OCC(=O)c1ccc(F)cc1,-8,56*,20,2,-25
O=[N+]([O-])c1ccccc1N/N=C/c1c[nH]c2ccccc12,-71*,6,-1,-5,-6
CNCc1c(OCc2ccc(F)cc2)ccc2ccccc12,-33*,23,2,-18,3
COc1ccc(C(CC(=O)Nc2ccc(F)c(Cl)c2)N2Cc3ccccc3C2=O)cc1OC (stereo not given),3,2,x,-1,x
CCc1ccc2occ(CC(=O)Nc3c(C(=O)Nc4ccc(OC)cc4)oc4ccccc34)c2c1,-8,1,x,-1,x
COc1ccccc1CNC(=O)c1cc2sccc2n1Cc1ccc(F)cc1,-9,19,x,-3,x
O=c1oc2ccccc2n1CCCOc1ccccc1Cl,-2,6,x,-3,x
CCOc1ccc(OCC)c(NS(=O)(=O)c2ccc(-c3coc(C)n3)cc2)c1,-7,5,x,-3,x
OCCNc1nc(-c2ccccc2)nc2ccccc12,-35*,4,u,-8,-16

# Screens from PubChem.
